# PubChem BioAssay (NCI)
# Where “and” joins values, the source holds several entries; their conditions need not be identical. Equal entries are not always repeated. This is part of a sample that, as a whole, favours compounds with a hit. Of some 83,000 tested, about 20% had one in any assay.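 Cell lines were cultured in 96-well plates, exposed to a single compound concentration, and assessed for percent growth 48 hours later.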 Values without a mark were called inactive. Calls of active or inactive are those of the source.
# Test system: M14 melanoma
# Test: NCI-60 one-dose screen, 48 h (100 = growth as untreated, 0 = no growth, -100 = all killed)
# Conditions: 10 µM unless noted
# Description: Growth inhibition of the M14 human tumor cell line is measured as a screen for anti-cancer activity. Cells are grown in 96 well plates and exposed to the test compound for 48 hours. Compounds are tested at a single concentration, which is 10^-5 M for most compounds. The reported endpoint is percent growth (GI% or GIPRCNT), where numbers from 0 - 100% represent growth inhibition, and numbers from -100% - 0 represent cell death. For example, a value of 40 represents 60% growth inhibition. A value of 0 means no net growth occurred over the course of the experiment. A value of -40 indicates 40% of cells at the beginning of the experiment died by the end of the experiment. A value of -100 means all cells are dead at the end of the experiment.
# NCI-60 Human Tumor Cell Lines Screen was performed using the standard one-dose NCI protocol, which is described in more detail at https://dtp.cancer.gov/discovery_development/nci-60/default.htm.
# Compounds with GIPRCNT values below 10 were considered active. Activity score was based on GIPRCNT using the following formula: […]
# Score is 0 for GIPRCNT values of 100 or above, 50 for GIPRCNT values of 0, and 100 for GIPRCNT values of -100.
row,Compound,growth
1,C=CCOC(=O)C(Br)CC (stereo not given),109%
2,CC1(C)CN=C(NN=C(/C=C/c2ccc(C(F)(F)F)cc2)/C=C/c2ccc(C(F)(F)F)cc2)NC1,-71.7% (active)
3,O=C(O)CNCP(=O)(O)O,101%
4,C[C@]12C[C@H](c3ccoc3)OC(=O)[C@H]1CC[C@@]1(C)[C@@H]2[C@H]2C=C[C@]1(O)C(=O)O2,87.6%
5,O=C(NC(Cl)=C(Cl)Cl)P(=O)(c1ccccc1)c1ccccc1,111%
6,N#CC(N)c1ccccc1 (stereo not given),99.8%
7,COC(=O)CCP(CCC(=O)OC)c1ccccc1,101%
8,C[C@]12CC[C@H]3[C@@H](C[C@@H]4SC(Nc5cccc(F)c5)=N[C@@]45CC(=O)CC[C@]35C)[C@@H]1CCC2=O,44.8%
9,CC1=CC(=O)CCC12CCOC2=O (stereo not given),102%
10,COc1ccc2c(c1)c(-c1nc(-c3cn(C)c4ncccc34)cs1)cn2CCCCN1CCOCC1,-66.9% (active)
11,CC[C@H](C)[C@H](NC(=O)C12CC(NC)(C1)C2)C(=O)N(C)[C@H](C[C@@H](OC(C)=O)c1nc(C(=O)N[C@@H](Cc2ccccc2)C[C@H](C)C(=O)OC)cs1)C(C)C,6.71% (active)
12,C[C@]12CC[C@@H](OC(=O)N(CCCl)N=O)C[C@@H]1CC[C@@H]1[C@@H]2CC[C@]2(C)C(=O)CC[C@@H]12,72.5%
13,CN1CCN(c2ccc(Cl)cc2)CC1,101%
14,CC[C@@H](C)C(=O)O[C@H]1[C@H](O)[C@H]2[C@@H](CN3C[C@@H](C)CC[C@H]3[C@@]2(C)O)[C@@H]2C[C@]34O[C@]5(O)[C@@H](OC(=O)[C@@](C)(O)CC)CC[C@@]3(C)[C@@H]5[C@@H](OC(C)=O)[C@@H](OC(C)=O)[C@H]4[C@@]21O,95.6%
15,COC12CC3C4=CCOC5CC(=O)N6c7ccccc7C1(CCN2C4)C6C53 (stereo not given),99.2%
16,CCCC1CCCCC12C(=O)NC(=O)NC2=O (stereo not given),96.4% and 96.9%
17,Nc1ccc2c(c1)Cc1cc(N)ccc1-2,92.7%
18,CO[C@H]1[C@H](O[C@@H]2C[C@@H]3C/C=C/C(=O)O[C@@H](CO)C[C@H](O)[C@@H]4C[C@H](C)[C@H](C/C=C\C=C\[C@H](C)C[C@H](C2)O3)O4)O[C@@H](C)[C@H](O)[C@H]1O,74.7%
19,ClCc1ccc(Cl)c(Cl)c1,95.3%
20,CN1[C@@H](CC(=O)c2ccccc2)CCC[C@H]1CC(=O)c1ccccc1,104%

row,Compound,growth
1,O=C1c2ccccc2C(=O)N1N1CC1c1ccccc1 (stereo not given),100%
2,C[C@]12CCc3sc(Nc4ccc(F)cc4F)nc3C1=CC[C@@H]1[C@@H]2CC[C@]2(C)C(=O)CC[C@@H]12,57.8%
3,CC[C@H](C)[C@H](NC(=O)c1cnccn1)C(=O)N(C)[C@H](C[C@@H](OC(C)=O)c1nc(C(=O)N[C@@H](Cc2ccccc2)C[C@H](C)C(=O)OC)cs1)C(C)C,-5.51% (active)
4,CC(=O)Cc1ccc2c(c1)OCO2,105%
5,O=C(O)C(Br)CBr (stereo not given),90.2%
6,CCOC(=O)P(=O)(OCC)OCC,116%
7,C[C@]12CCc3sc(Nc4ccc(OC(F)(F)F)cc4)nc3C1=CC[C@@H]1[C@@H]2CC[C@]2(C)C(=O)CC[C@@H]12,83.9%
8,N#CC(NC(=O)CCl)=C(Cl)Cl,-91.1% (active)
9,Oc1ccccc1C=NCCN=Cc1ccccc1O.[Fe],93.9%
10,COc1ccc(N)cc1OC,109%
11,CC(Oc1ccc(-c2ccccc2)cc1)C(=O)O (stereo not given),102%
12,CCC1(NC(=O)c2cc(F)c(F)c(F)c2F)C(=O)NC(=O)N(C(C)C)C1=O (stereo not given),50%
13,O=C(O)CCCc1ccc(N(CCCl)CCCl)cc1,93.3% and 97.1%
14,COC(=O)C1=CCCN(C)C1,98% and 100%
15,O=C(CCCN1CCC2(CC1)C(=O)NCN2c1ccccc1)c1ccc(F)cc1,80.8% and 54%
16,CSc1cc(/C=C(\C)[C@@H]2C[C@@H]3O[C@]3(C)CCC[C@H](C)[C@H](O)[C@@H](C)C(=O)C(C)(C)[C@@H](O)CC(=O)O2)n(CCNC(=O)OC(C)(C)C)n1,56.7%
17,NC(=O)c1c(Br)c(Br)c(Br)c(Br)c1C(=O)O (tested in a mixture with another compound),97.1% and 107%
18,CC/C(Cc1ccccc1)=C(\c1ccc(OCCN2CCCC2)cc1)c1ccc(OC(=O)NCc2ccccc2)cc1,-60.7% (active)
19,COC(=O)C12C3C4C1C1C2C3C41NC(=O)c1csc([C@@H](C[C@H](C(C)C)N(C)C(=O)[C@@H](NC(=O)[C@H]2CCCCN2C)C2CC2)OC(C)=O)n1 (stereo not given in full),9.39% (active)
20,O=[N+]([O-])c1c(Cl)cc(Cl)c([N+](=O)[O-])c1Cl,97.2%
